# DT40 TDP1 no CPT = qHTS for Inhibitors of human tyrosyl-DNA phosphodiesterase 1 (TDP1): qHTS in cells in absence of CPT; 420,000 compounds, 15% hits; AID 686978, 2013; Potency, µM (top dose mostly 46.2 µM), without a hit: at the highest dose activity change, negative = growth inhibition, actives largely listed as inhibitors; DT40 Tdp1-/- hTDP1 cells, no CPT, ATP luminescence, 48 h; also: potency is read from the fitted curve at half-maximal effect; % is scaled to controls: 0 for no effect and ±100 for the full control effect; nearly all actives have a fitted effect of over 55% in size
#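 DT40 Tdp1-/-;hTDP1 cells, no CPT (DMSO vehicle only), 400 cells/well; compounds pin-transferred; ≥48 hr, 37 °C; CellTiter-Glo 30 min RT dark, luminescence read.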
# MCF10A rereplic = A quantitative high throughput screen for small molecules that induce DNA re-replication in MCF 10a normal breast cells | 350,000 compounds, 2.9% hits | MCF 10A DNA re-replication, Hoechst nuclear intensity, 48 h | Potency, µM (highest dose often 46.1 µM), without a hit: top-dose activity, positive = re-replication, usual class: activators | AID 624296, 2012; also: potency is read from the fitted curve at half-maximal effect; % of control where 0% means no effect; nearly all actives have a fitted effect of over 50% in size
# DT40 TDP1 CPT = qHTS for Inhibitors of human tyrosyl-DNA phosphodiesterase 1 (TDP1): qHTS in cells in presence of CPT; chicken DT40 Tdp1-/-;hTDP1 cells + 20 nM CPT, ATP luminescence, 48 h; Potency, µM (doses to about 46.2 µM), for inactives: at the highest dose activity change, negative = growth inhibition, hits mostly inhibitors; 420,000 compounds, 12% hits; also: potency is read from the fitted curve at half-maximal effect; % is scaled to controls: 0 for no effect and ±100 for the full control effect; nearly all actives have a fitted effect of over 55% in size
#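 Cell growth measured by CellTiter-Glo luminescence after a minimum 48 h, 37 C compound exposure with 20 nM CPT in Tdp1-knockout DT40 cells stably expressing hTDP1, seeded 400/well; qHTS titration format.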
# BCR signal inh = qHTS Assay to Find Inhibitors of Chronic Active B-Cell Receptor Signaling; ABC-DLBCL IkBa-CBG/CBR reporter, luminescence ratio, 4 h; Potency, µM (titrated, usually from 46.1 µM), inactives show at the top dose activity change, negative = inhibition, usual class: inhibitors; 340,000 compounds, 0.05% hits; AID 493014, 2011; active = well fitted inhibition curve with a large enough effect in the signal ratio, with a control signal flat, not every such curve was filed as active; inconclusive = small, poorly fitted or top-dose-only effect, or effect the other way, or a change in a side signal; the % refers to the signal ratio;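 also: potency is read from the fitted curve at half-maximal effect; plate controls were basal doxycycline-induced cells for no effect and cells given 10 µM MG132 for full effect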
#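 TMD8 ABC-DLBCL cells carrying doxycycline-inducible green luciferase fused to IkappaBalpha plus unfused red luciferase were exposed to compounds (up to 46 uM) for 4 hrs at 37C. Activity came from the overlap-corrected green/red luminescence ratio.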
# IL1B secr inh = qHTS for Inhibitors of Inflammasome Signaling: IL-1-beta AlphaLISA Primary Screen; THP-1 LPS/ATP IL-1B secretion, AlphaLISA, 16 h; hits give low values; activity change, % at 57.5 µM; 360,000 compounds, 4.7% hits; in the data active = activity change below about -50%; inconclusive = mostly about -30% to -49%; also: % is scaled to controls: 0 for no effect and ±100 for the full control effect
#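 Secreted IL-1B measured by AlphaLISA bead assay after 16 h compound exposure of THP-1 cells; compounds (final up to 57.5 uM) added 1 h before LPS (250 ng/mL) and ATP (1.25 mM) stimulation; lower signal means less secretion.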
# SW480 rerep = A quantitative high throughput screen for small molecules that induce DNA re-replication in SW480 colon adenocarcinoma cells; SW480 DNA re-replication, Hoechst DNA content imaging, 48 h; Potency, µM (highest dose often 46.1 µM), inactives show at the top dose re-replication activation, most hits filed as activators; 340,000 compounds, 1.8% hits; AID 624297, 2012; also: potency is read from the fitted curve at half-maximal effect; % of control where 0% means no effect; nearly all actives have a fitted effect of over 55% in size
#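 Compounds, transferred as 23 nL by pin tool, were incubated with cells for 48 hr; DNA content per nucleus was then quantified by Hoechst staining and fluorescence plate imaging.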
# An asterisk follows results filed as active; ? = inconclusive; / = no result given; [ ] = another dose, or the depositor's remark. Compounds with a hit are over-represented: about 19% of the library has one in this group of screens. Unless noted, calls follow the shape of the dose curve; as a rule, active = well fitted curve in the direction sought with a large enough effect; inconclusive = small, poorly fitted or top-dose-only effect, or another doubt; inactive = no such curve, though single readings can be large; an effect the other way counts as inactive or inconclusive.
SMILES,DT40 TDP1 no CPT,MCF10A rereplic,DT40 TDP1 CPT,BCR signal inh,IL1B secr inh,SW480 rerep
Cc1ccc(S(=O)(=O)CC(=O)c2cc(C)c(O)c(C)c2)cc1,-6.0%,-4.0%,-4.1%,?,47.5,-1.0%
O=C(Nc1ccc(Cl)cc1)Nc1ccccc1Sc1ncc([N+](=O)[O-])s1,6.51µM*,?,6.51µM*,?,27.9,?
O=S(OCCN1CCCC1)C(c1ccccc1)c1ccccc1 (configuration not stated),?,?,?,/,-90.3*,-9.2%
O=c1[nH]c(=O)n2c(c1-c1ccccc1)OC(CBr)C2 (configuration not stated),-16.9%,/,-7.6%,/,3.8,/
CCOC(=O)CSc1nc2ccc(NC(=O)COc3ccccc3C)cc2s1,-22.9%,/,-14.2%,/,/,/
Cc1ccc(-c2nc(S(=O)(=O)c3ccc(C)cc3)c(N(C)C)o2)cc1,23.1µM*,-0.5%,?,3.6%,-11.3,0.5%
CCOc1cc(Br)cc(/C=N/NC(=O)c2cccnc2)c1O,0.366µM*,?,0.461µM*,-10.4%,190.5,?
O=S1(=O)C[C@H](N2CCOCC2)[C@@H](COCc2ccccc2)N1,-22.9%,/,-15.7%,/,-9.3,/
O=C(NCc1cccc(F)c1)c1ccc(CN2CC(=O)N3CCCCC3C2=O)cc1 (configuration not stated),-6.2%,/,-9.0%,/,/,/
CCOC(=O)c1c(NC(=O)COC(=O)Cn2c(C)nc3ccccc32)sc2c1CCCC2,?,0.6%,-25.4%,-3.0%,30.6,-2.4%
O=C(NCCO)c1ccc(-c2cnc3cccnn23)cc1,-27.2%,/,?,/,-4.7,/
CCOc1ccc(CC(=O)N/N=C/c2sccc2C)cc1,-1.4%,11.7%,-3.9%,?,-15.8,5.6%
CC(=O)Nc1cc(-c2cccc(C(=O)NCCN(C)C)c2)cn2c(-c3ccc(S(C)(=O)=O)cc3)cnc12,-29.0%,/,4.6%,/,-17.1,/
O=c1ccc2c([nH]1)CCCCCCCCCC2,-5.1%,?,-20.5%,4.7%,49.3,-0.1%
C=C1C(=O)OC2C1CCC(C)C1C=CC(=O)C12C (configuration not stated),2.91µM*,2.06µM*,3.26µM*,/,-67.7*,6.51µM*
CC(O)(c1ccc(F)c(F)c1)c1nc(-c2ccoc2)cs1 (configuration not stated),?,/,?,/,-17.1,/
O=c1oc2cc(Oc3c([N+](=O)[O-])cc(C(F)(F)F)cc3[N+](=O)[O-])ccc2c2c1CCCC2,13µM*,19.4%,8.2µM*,?,-82.2*,-0.6%
Cn1nccc1C(=O)N1CCN(S(=O)(=O)c2ccc(Br)s2)CC1,-21.2%,?,-29.6%,1.1%,12.3,-8.0%
CC(C)COC(=O)NCCCOC(=O)Nc1ccccc1,?,-2.3%,?,1.3%,-0.6,-1.0%
Cc1ccc(S(=O)(=O)C(CNC(=O)C(=O)NCCc2ccc(F)cc2)c2cccs2)cc1 (configuration not stated),16.4µM*,/,?,7.5%,/,/
O=c1[nH]c(/C=C\c2cccc(Cl)c2)nc(O)c1[N+](=O)[O-],-22.8%,0.0%,2.9%,-0.3%,-11.3,-6.2%
O/N=C\c1ccc2noc(-c3ccc(Cl)cc3)c2c1,-27.1%,?,-14.1%,10.0%,25.1,?
Cc1ccc(-c2nnc(Nc3ccc(O)cc3)c3ccccc23)cc1S(=O)(=O)NCC1CCCO1 (configuration not stated),23.1µM*,/,?,/,/,/
COc1cc(C(=O)NCc2nnc(SCC(=O)N3CCCC3)o2)cc(OC)c1OC,0.6%,2.9%,1.1%,-1.0%,13.1,-10.7%
CC[C@@H](NC(=O)[C@H](Cc1ccccc1)NC(=O)CC[C@H]1O[C@@H](n2ccc(=O)[nH]c2=O)[C@H](O)[C@@H]1O)c1ccccc1,-10.1%,/,1.2%,/,17.0,/
SMILES,DT40 TDP1 no CPT,MCF10A rereplic,DT40 TDP1 CPT,BCR signal inh,IL1B secr inh,SW480 rerep
Cc1nn(-c2ccccc2)c(Cl)c1/C=N/Nc1nc2ccccc2n1C,14.6µM*,?,25.9µM*,-4.6%,6.2,?
C#CCNC(=O)C[C@@H]1C[C@@]2(C(=O)OCC)CCCC=C2N(CCCCCCCC)C1=O,13µM*,/,16.4µM*,/,?,/
Cc1cccc(-n2c(O)c(C=NC3CCS(=O)(=O)C3)c3ccccc3c2=O)c1 (configuration not stated),?,-1.9%,13µM*,7.0%,12.6,0.7%
CCOc1cccc(N)c1,-0.3%,-6.2%,14.7%,?,3.2,-1.1%
CC(C)(C)OC(=O)N1CCC(c2c(C(=O)NCCN3CCC(Cc4ccccc4)CC3)cnn2-c2ccc(F)cc2)CC1,5.17µM*,/,5.17µM*,/,/,/
O=C(Cn1nc([N+](=O)[O-])nc1Br)NC(c1ccccc1)c1ccccc1,16.4µM*,?,20.6µM*,?,?,?
COc1ccccc1N(CC(O)Cn1c(C)nc2ccccc21)S(=O)(=O)c1ccccc1 (configuration not stated),29.1µM*,2.9%,?,6.1%,12.8,1.5%
CCC(=O)Nc1ccc(C(=O)Cn2ncc(Cl)c(Cl)c2=O)cc1,6.51µM*,3.66µM*,5.17µM*,?,-95.6*,?
O=C(NCCCc1ccccc1)C1CC1,6.5%,-11.5%,6.4%,/,/,13.3%
COc1ccc(-c2noc(-c3ccc(NCc4cccnc4)c([N+](=O)[O-])c3)n2)cc1,-0.7%,/,?,/,/,/
CCOc1ccc(C(=O)Nc2ccc3nc(Nc4cccc(C(F)(F)F)c4)cc(C)c3c2)cc1OCC,5.17µM*,/,18.4µM*,/,/,/
Cc1cccn2c(=O)c3cc(C(=O)NCCN4CCOCC4)c(=N)n(CCCN4CCOCC4)c3nc12,?,?,-1.7%,4.9%,-24.8,1.16µM*
COc1ccc(C(CCN(Cc2ccc(OC)c(OC)c2)C(C)=O)C(C)C)cc1 (configuration not stated),?,12.8%,18.4µM*,-5.5%,6.7,-16.0%
Cc1nc(-c2ccc(NC(=O)c3ccccc3Br)cc2)cs1,-16.3%,17.2%,3.5%,?,-51.6*,-8.2%
Cc1ccc2oc(C(=O)Nc3ccc(S(=O)(=O)Nc4nc(C)cc(C)n4)cc3)cc(=O)c2c1,-29.2%,/,-19.5%,/,/,/
COc1ccc(CC(=O)Nc2c(C(=O)Nc3ccc(F)cc3)oc3ccccc23)cc1OC,20.6µM*,/,11.6µM*,/,/,/

# Bioassay records deposited in PubChem by National Center for Advancing Translational Sciences (NCATS).
